Results filed as inconclusive are left out. Entries that show only a call come without a potency. The source made the active and inactive calls. Unless noted, calls follow the shape of the dose curve; as a rule, active = well fitted curve in the direction sought with a large enough effect in the repeat runs; inconclusive = weak or mixed curves; inactive = no such curve, though single readings can be large; an effect the other way counts as inactive or inconclusive.
Assays:
[1] = qHTS assay to identify small molecule antagonists of the estrogen related receptor (ERR) signaling pathway from Tox21 library - cell viability counter screen (AID 1224834); also: nearly all actives have a fitted effect of over 30% in size; also: potency is read from the fitted curve at half-maximal effect
In short: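 Fluorescence from CellTiter-Fluor gives the viability read-out, taken 30 min after reagent addition. Before that, ERR cells seeded 6 h earlier were incubated with compounds for 17.5 h at 37 C.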

[2] = molecular target: Luciferin 4-monooxygenase (Photinus pyralis) (UniProt P08659); experiment: qHTS assay to identify small molecule inhibitors of firefly luciferase (AID 1224835); also: nearly all actives have a fitted effect of over 25% in size; also: potency is read from the fitted curve at half-maximal effect
Chain of Luciferin 4-monooxygenase (Photinus pyralis) (P08659 whole entry, looked up): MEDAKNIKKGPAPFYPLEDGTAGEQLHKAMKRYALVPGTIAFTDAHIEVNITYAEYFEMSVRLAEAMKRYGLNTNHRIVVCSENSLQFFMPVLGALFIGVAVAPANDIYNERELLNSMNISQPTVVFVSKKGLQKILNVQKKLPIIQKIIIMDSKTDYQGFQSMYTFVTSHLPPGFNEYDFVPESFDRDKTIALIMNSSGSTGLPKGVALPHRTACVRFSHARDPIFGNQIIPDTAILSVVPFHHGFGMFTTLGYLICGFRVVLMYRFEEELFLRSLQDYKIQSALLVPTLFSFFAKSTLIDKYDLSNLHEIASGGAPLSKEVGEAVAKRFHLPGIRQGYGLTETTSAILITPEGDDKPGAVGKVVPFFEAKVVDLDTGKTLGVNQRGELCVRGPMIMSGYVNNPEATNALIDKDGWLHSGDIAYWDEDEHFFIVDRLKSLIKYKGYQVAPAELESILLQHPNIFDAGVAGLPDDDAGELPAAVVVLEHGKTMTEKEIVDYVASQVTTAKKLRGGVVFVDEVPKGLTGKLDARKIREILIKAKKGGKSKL
In short: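 Biochemical qHTS: compounds run as interplate titrations against purified firefly enzyme, with D-luciferin and ATP each at its KM concentration. Light output recorded by CCD imaging.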

[3] = qHTS assay to identify small molecule antagonists of the constitutive androstane receptor (CAR) signaling pathway - cell viability counter screen (AID 1224837); also: series mostly up to about 92 µM; nearly all actives have a fitted effect of over 45% in size
In short: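 HepG2-CYP2B6-hCAR cells, 2500/well, 4 hr pre-incubation; compound titration, 15 conc.; CITCO 50 nM final; 23 hr, 37 C/5% CO2; CellTiter-Fluor, fluorescence intensity.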

[4] = molecular target: Nuclear receptor subfamily 1 group I member 3 (Homo sapiens) (UniProt Q14994); experiment: qHTS assay to identify small molecule agonists of the constitutive androstane receptor (CAR) signaling pathway (AID 1224839);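 also: HepG2 cells stably carrying human CAR and a CYP2B6 luciferase reporter; series mostly up to about 92 µM; nearly all actives have a fitted effect of over 15% in size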
Chain of Nuclear receptor subfamily 1 group I member 3 (Homo sapiens) (Q14994 whole entry, looked up): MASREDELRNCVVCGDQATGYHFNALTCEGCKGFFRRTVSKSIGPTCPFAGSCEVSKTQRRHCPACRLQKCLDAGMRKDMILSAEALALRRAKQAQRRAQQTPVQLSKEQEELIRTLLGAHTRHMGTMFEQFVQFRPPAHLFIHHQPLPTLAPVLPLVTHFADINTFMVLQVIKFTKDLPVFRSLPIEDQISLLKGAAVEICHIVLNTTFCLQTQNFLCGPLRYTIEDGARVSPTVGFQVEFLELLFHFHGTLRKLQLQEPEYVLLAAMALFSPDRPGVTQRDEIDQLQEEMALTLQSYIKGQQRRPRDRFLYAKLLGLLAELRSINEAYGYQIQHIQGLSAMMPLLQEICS
In short: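 Compounds tested at 15 concentrations on HepG2 cells stably harbouring hCAR and CYP2B6-2.2kb reporter constructs, co-treated with PK11195 (0.75 uM final), 24 h at 37 C; luminescent reporter signal quantified.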

[5] = qHTS assay to identify small molecule antagonists of the estrogen related receptor signaling pathway with the pleiotropic PPARgamma coactivator (PGC) from Tox21 10K library (AID 1224841; call rule not given here; also: actives are mostly falling curves and most rising ones were filed inactive; nearly all actives have a fitted effect of over 50% in size; also: potency is read from the fitted curve at half-maximal effect)
In short: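 PGC/ERR cell line, 2,000 cells/well; 6 h pre-incubation 37 C/5% CO2; compounds (DMSO) pinned in; 18 h, 37 C; One-Glo, 30 min RT; luminescence.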

[6] = qHTS assay to identify small molecule agonists of the constitutive androstane receptor (CAR) signaling pathway - cell viability counter screen (AID 1224836); also: nearly all actives have a fitted effect of over 45% in size; also: potency is read from the fitted curve at half-maximal effect
In short: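 23 h treatment, 37 C, 5% CO2. Cell line: HepG2 stably expressing hCAR with a CYP2B6-2.2kb construct. Co-treatment: PK11195, 0.75 uM final. Read-out: CellTiter-Fluor fluorescence intensity.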

[7] = qHTS assay to identify small molecule antagonists of the estrogen related receptor signaling pathway with the pleiotropic PPARgamma coactivator (PGC) from Tox21 10K library - cell viability counter screen (AID 1224840; active = well fitted cell-killing curve with a large enough effect in the repeat runs, not every such curve was filed as active; also: nearly all actives have a fitted effect of over 40% in size; also: potency is read from the fitted curve at half-maximal effect)
In short: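 PGC/ERR cells, 2,000/well; 6 h pre-incubation 37 C/5% CO2; cpd in DMSO via pin tool; 17.5 h 37 C; CellTiter-Fluor, 30 min; fluorescence.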

[8] = molecular target: Nuclear receptor subfamily 1 group I member 3 (Homo sapiens) (UniProt Q14994); experiment: qHTS assay to identify small molecule antagonists of the constitutive androstane receptor (CAR) signaling pathway (AID 1224838);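 also: HepG2 cells stably expressing hCAR with CYP2B6 luciferase reporter stimulated by CITCO; nearly all actives have a fitted effect of over 40% in size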
In short: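 HepG2-CYP2B6-hCAR cells; 4 h pre-incubation; cpd (15 conc) + CITCO 50 nM final; 24 h, 37 C/5% CO2; ONE-Glo, luminescence.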

[9] = qHTS assay to identify small molecule agonists of the estrogen related receptor signaling pathway with the pleiotropic PPARgamma coactivator (PGC) from Tox21 10K library (AID 1224842); also: nearly all actives have a fitted effect of over 15% in size
In short: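 PGC/ERR reporter cell line, 2,000 cells per well, incubated 6 h at 37 C before 23 nL compound in DMSO was added. After 18 h at 37 C, One-Glo luminescence read following 30 min at room temperature.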

Compound	Potency [1]	Potency [2]	Potency [3]	Potency [4]	Potency [5]	Potency [6]	Potency [7]	Potency [8]	Potency [9]
CN1CCCC(CC2c3ccccc3Sc3ccccc32)C1 (stereo not drawn)	26.6 µM (active)	inactive	inactive	inactive	inactive				
CCOc1ccccc1O[C@H](c1ccccc1)[C@H]1CNCCO1	inactive	inactive				inactive	inactive		
CCOC(=O)OC(C)OC(=O)[C@@H]1N2C(=O)[C@@H](NC(=O)[C@H](N)c3ccccc3)[C@H]2SC1(C)C (stereo partly drawn)	inactive	inactive		inactive		inactive	inactive	inactive	
CN1C(=O)N(c2ccccc2Br)Cc2cnc(Nc3ccc4c(c3)OCC(CO)O4)nc21 (stereo not drawn)	27.3 µM (active)	20 µM (active)				30.6 µM (active)	21.7 µM (active)		inactive
CC(C)(C)C(=O)C(=O)O	inactive	inactive		inactive		inactive	inactive	inactive	
CC(=O)Oc1ccc([N+](=O)[O-])cc1CCl	30.6 µM (active)	inactive		inactive	inactive	43.3 µM (active)	30.6 µM (active)	inactive	inactive
CCCCN(CCCC)C(C(N)=O)c1ccc(OC)cc1 (stereo not drawn)	inactive	inactive				inactive	inactive	inactive	
COc1cc(Nc2c(C#N)cnc3cc(OCCCN4CCN(C)CC4)c(OC)cc23)c(Cl)cc1Cl	9.44 µM (active)	inactive				inactive	inactive		
Nc1cccc2c1CN(C1CCC(=O)NC1=O)C2=O (stereo not drawn)	inactive	inactive		inactive		inactive	inactive	inactive	
C=C(C)[C@@H]1CCC2=CCC[C@@H](C)[C@]2(C)C1	inactive	inactive		inactive	inactive	inactive	inactive		inactive
O=C1c2ccccc2C(=O)N1CCc1noc(-c2ccc(CN3CCCCCC3)s2)n1	49.9 µM (active)	inactive	inactive	inactive				inactive	
O=C(CCCN1CC=C(n2c(=O)[nH]c3ccccc32)CC1)c1ccc(F)cc1	33.5 µM (active)	inactive		inactive		inactive	inactive	inactive	
C=COCC(C)C	inactive	inactive		inactive	inactive	inactive	inactive	inactive	inactive
O[C@@H]1CO[C@H]2[C@@H]1OC[C@@H]2O	inactive	inactive				inactive	inactive		
Cc1cc(C)cc(N)c1	inactive	inactive		inactive		inactive	inactive	inactive	
CC(=O)NC1(c2cccc(F)c2)CCN(CC[C@@]2(c3ccc(Cl)c(Cl)c3)CN(c3ccccc3)C(=O)CO2)CC1	54.6 µM (active)	inactive		inactive			43.4 µM (active)		
CCc1ccccc1	inactive	inactive		inactive		inactive	inactive	inactive	
CC(=O)N/N=C/c1ccc([N+](=O)[O-])o1	inactive	inactive		inactive		inactive	inactive	inactive	inactive
COc1ccccc1Oc1c(NS(=O)(=O)c2ccc(C(C)(C)C)cc2)nc(-c2ncccn2)nc1OCCO	inactive	inactive		inactive	inactive	inactive	inactive	inactive	inactive
CC(O)c1ccccc1 (stereo not drawn)	inactive	inactive		inactive		inactive	inactive	inactive	inactive
O=C1c2ccccc2C(=O)c2c(O)c(O)cc(O)c21	30.6 µM (active)	44.8 µM (active)				inactive		inactive	inactive
CCOC(=O)c1ccc(OCCN2C[C@H](O)[C@@H](O)[C@H](O)[C@H]2CO)cc1	inactive	inactive		inactive		inactive	inactive	inactive	
C[C@@H](O[C@H]1OCCN(Cc2n[nH]c(=O)[nH]2)[C@H]1c1ccc(F)cc1)c1cc(C(F)(F)F)cc(C(F)(F)F)c1	26.6 µM (active)	inactive	inactive		29.8 µM (active)				inactive
OC1(c2ccccc2)CCNCC1	inactive	inactive		inactive		inactive	inactive	inactive	inactive
CCCCCCCCC(CCCCCC)C(=O)O (stereo not drawn)	inactive	inactive		inactive	inactive	inactive	inactive	inactive	inactive
